# A number with no mark means an inactive call. Inconclusive results are not listed. Entries that show only a call come without a potency. The source made the active and inactive calls. The call rests on the fitted dose curve; in most records, active means well fitted curve in the direction sought with a large enough effect; inconclusive means small, poorly fitted or top-dose-only effect, or another doubt; inactive means no such curve, though single readings can be large; an effect the other way counts as inactive or inconclusive. *1 amine or outer side, *2 acyl side, *3 side chain or, on linkers, in order; H or OH if unused. Where a SMILES comes first, the peptide text is derived from it. Bridges are numbered along the chain shown (N, C = ends). [ ]: non-standard residue; d: D form. The star is where a group is joined. ξ: configuration not given here. X10 = NC1=NCCC(C(N[*:1])C(=O)[*:2])N1; ΔAla(3-NHCONH2) = NC(=O)NC=C(N)C(=O)O; ξβ3hOrn = NCCCC(N)CC(=O)*; Dap = NC[CH](N)C(=O)O
# Tests used:
# [1] = molecular target: Protein phosphatase 1D (Homo sapiens) (UniProt O15297); experiment: RapidFire Mass Spectrometry qHTS Assay for Modulators of WT P53-Induced Phosphatase 1 (WIP1) (AID 1347424);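 further: amount of dephosphorylated VEPPL-S-QETFS peptide product formed by WIP1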; further: potency means the concentration at half of the fitted maximal effect; on activity change, negative = inhibition: series mostly up to about 63 µM
# How it was run: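 10 nM WIP1 + cpd, 1 h RT; + 2 uM VEPPL-pS-QETFS, 5 min RT; stop 0.5% formic acid; labelled product standard 1 uM; RapidFire MS. Buffer 50 mM Tris pH 7.5, 30 mM MgCl2, 1 mM TCEP.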
# [2] = molecular target: Protein phosphatase 1D (Homo sapiens) (UniProt O15297); experiment: Rhodamine-PBP qHTS Assay for Modulators of WT P53-Induced Phosphatase 1 (WIP1) (AID 1347425)
# How it was run: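 WIP1 (5 nM final) was preincubated with compound for 1 hour at room temperature. It then dephosphorylated 10 uM VEPPL-pS-QETFS peptide in Tris-HCl pH 7.5 with 30 mM MgCl2. Released Pi was detected by 10 uM Rh-PBP fluorescence (ex 525/em 598 nm) read at 1-min intervals for 11 min, as delta f1 - f0.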
# [3] = qHTS for inhibitors of adenylyl cyclases using a fission yeast platform: a pilot screen against the NCATS LOPAC library (AID 1347410)
# How it was run: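 Fission yeast qHTS: CHP2027 cells (AC9-GNAS-PDE4D2, fbp1-GFP), 5x10^6 cells/mL working density, EMM + His/Lys/Ura; LOPAC at up to 57 µM final; 18 h dark, 30C; GFP by laser cytometry. DPI positive control, DMSO vehicle.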
# [4] = Validation qHTS assay for inhibitors of Activation Induced Cytidine Deaminase (AID): UDG Counterscreen signal (AID 1347427)
# How it was run: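 Counterscreen read of UDG activity (2 U/mL, 4/3x) in the FRET deamination format with AID (1 uM, 4/3x), DJC20/DJC23 substrates (250 nM, 4x), 4 h at room temperature. NaOH stop, fluorescence at 560 ex/665 em.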
# [5] = qHTS to identify inhibitors of the type 1 interferon - major histocompatibility complex class I in skeletal muscle: primary screen against the NCATS Mechanism Interrogation Plate v5.0 (MIPE) Libary (AID 1347411); further: nearly all actives have a fitted effect of over 65% in size
# How it was run: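 Cells were genome-edited human myoblasts carrying a HiBit tag on endogenous HLA-B. They were treated with IFN-beta (4.0 ng/ml) and titrated compounds (top 46 uM) for 24 hrs before lytic HiBiT detection.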
# Protein phosphatase 1D (Homo sapiens), sequence (O15297 whole entry, looked up): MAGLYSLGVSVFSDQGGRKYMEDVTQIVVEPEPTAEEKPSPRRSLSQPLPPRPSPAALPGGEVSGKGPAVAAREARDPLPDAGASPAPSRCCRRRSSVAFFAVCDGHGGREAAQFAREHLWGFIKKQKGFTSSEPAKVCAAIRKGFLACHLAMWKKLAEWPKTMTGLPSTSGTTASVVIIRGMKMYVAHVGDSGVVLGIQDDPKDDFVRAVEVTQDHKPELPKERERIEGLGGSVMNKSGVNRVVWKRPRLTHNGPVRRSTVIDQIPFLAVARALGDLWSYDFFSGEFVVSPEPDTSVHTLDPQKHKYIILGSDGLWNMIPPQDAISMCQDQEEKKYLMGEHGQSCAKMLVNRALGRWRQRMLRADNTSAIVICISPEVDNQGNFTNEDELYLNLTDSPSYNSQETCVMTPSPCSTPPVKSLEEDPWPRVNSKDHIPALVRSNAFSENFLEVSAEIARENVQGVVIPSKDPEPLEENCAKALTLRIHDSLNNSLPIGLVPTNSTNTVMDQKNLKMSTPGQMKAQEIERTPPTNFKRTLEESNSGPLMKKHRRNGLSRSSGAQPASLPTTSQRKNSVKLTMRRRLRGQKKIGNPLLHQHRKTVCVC
compound,measurement,setting,value
OC1(c2ccc(Cl)cc2)CCNCC1,Potency,[1],inactive
same,outcome,[2],inactive
Brc1ccc([C@H]2CN3CCSC3=N2)cc1,outcome,[3],inactive
same,outcome,[4],inactive
CC(C)NCCCC1(C(N)=O)c2ccccc2-c2ccccc21,Potency,[1],inactive
same,outcome,[2],inactive
CCN(CC)CC(=O)OCC(=O)[C@@]1(O)CC[C@H]2[C@@H]3CCC4=CC(=O)CC[C@]4(C)[C@H]3[C@@H](O)C[C@@]21C,Potency,[1],inactive
same,outcome,[2],inactive
Cc1cc2nc3ccc(=[N+](C)C)cc-3sc2cc1N,Potency,[1],inactive
COc1cc2c(cc1OC)C(=O)CC2,Potency,[1],inactive
CC(CC1c2ccccc2CCc2ccccc21)CN(C)C (configuration not stated),Potency,[1],inactive
COc1ccc(CCC(C)=O)cc1,Potency,[1],inactive
same,outcome,[2],inactive
COc1c(N2C[C@@H]3CCCN[C@@H]3C2)c(F)cc2c(=O)c(C(=O)O)cn(C3CC3)c12,Potency,[1],inactive
same,outcome,[2],inactive
Cc1ccc2ccc(Cl)cc2n1,Potency,[1],inactive
same,outcome,[2],inactive
COc1cccc2c1[C@@H]1CN(CCCCn3c(=O)[nH]c4c(sc5ncc(-c6ccccc6)nc54)c3=O)C[C@@H]1CO2,outcome,[3],inactive
same,outcome,[4],inactive
CCCCC(=O)OCC(=O)[C@H]1[C@H](C)C[C@H]2[C@@H]3C[C@H](F)C4=CC(=O)C=C[C@]4(C)[C@@]3(F)[C@@H](O)C[C@@]21C,Potency,[1],inactive
same,outcome,[2],inactive
Nc1ccc(O)cc1,Potency,[1],inactive
O=C(Nc1ccc(Cl)cc1)Nc1ccc(Cl)c(C(F)(F)F)c1,Potency,[1],12.6 µM (active)
Cc1cc(=O)oc2cc(O[C@@H]3SC[C@@H](O)[C@H](O)[C@H]3O)ccc12,Potency,[1],inactive
same,outcome,[2],inactive
CC(C)(c1ccc(O)cc1)c1ccc(O)cc1,Potency,[1],inactive
CC(C(O)c1ccccc1)N(C)CCOC(c1ccccc1)c1ccccc1 (configuration not stated),Potency,[1],inactive
Cc1cccc(C)c1NC(=O)c1cc(S(N)(=O)=O)c(Cl)cc1O,Potency,[1],inactive
same,outcome,[2],inactive
CCCC(=O)OCOC(=O)C1=C(C)NC(C)=C(C(=O)OC)C1c1cccc(Cl)c1Cl (configuration not stated),Potency,[1],inactive
O=C(Oc1ccccc1)c1cccc(C(=O)Oc2ccccc2)c1,Potency,[1],inactive
same,outcome,[2],inactive
O=C1CC[C@H](C(=O)N2CCCCC2)N1,Potency,[1],inactive
CC(C)C(C)(C)C(C)(C)C(C)(C)S,Potency,[1],inactive
same,outcome,[2],inactive
N#C/C(=C1/SC[C@@H](c2ccc(Cl)cc2Cl)S1)n1ccnc1,Potency,[1],inactive
C[C@H]1C[C@@H]2[C@H]([C@@H](O)C[C@@]3(C)[C@H]2CC[C@]3(O)C(=O)CO)[C@@]2(C)C=CC(=O)C=C12,Potency,[1],inactive
same,outcome,[2],inactive
COc1ccc2cc(C=O)ccc2c1,Potency,[1],inactive
O=C1NCCN1CCN1CCC(c2cn(-c3ccc(F)cc3)c3ccc(Cl)cc23)CC1,Potency,[1],inactive
CO/N=C(/C(=O)N[C@@H]1C(=O)N2C(C(=O)O)=C(Cn3nnc(C)n3)CS[C@H]12)c1csc(N)n1,Potency,[1],inactive
same,outcome,[2],inactive
C[C@@H]1CCC[C@H](C)N1CCCC(O)(c1ccccc1)c1ccccn1 (some centres not stated),Potency,[1],inactive
same,outcome,[2],inactive
Cc1ccc(/C=N/n2c(-c3ccccc3)csc2=S)cc1,Potency,[1],inactive
same,outcome,[2],inactive
Cc1ccc(C(=O)Oc2ccc(C(O)CNC(C)(C)C)cc2OC(=O)c2ccc(C)cc2)cc1 (configuration not stated),Potency,[1],inactive
same,outcome,[2],inactive
Nc1c(NC/C=C\COc2cc(CN3CCCCC3)ccn2)c(=O)c1=O,Potency,[1],inactive
same,outcome,[2],inactive
CCCCC(CC)COC(=O)c1ccccc1C(=O)O (configuration not stated),Potency,[1],inactive
CC(C)(C)CC(=O)OCC(=O)[C@@]1(O)CC[C@H]2[C@@H]3CCC4=CC(=O)C=C[C@]4(C)[C@H]3[C@@H](O)C[C@@]21C,Potency,[1],inactive
same,outcome,[2],inactive
Cc1cc(CCCOc2c(C)cc(-c3noc(C(F)(F)F)n3)cc2C)on1,Potency,[1],inactive
same,outcome,[2],inactive
O=C(CO)[C@@H](O)[C@H](O)[C@@H](O)CO,Potency,[1],inactive
CCCCCCCCCCCCCCCC[n+]1ccccc1,Potency,[1],inactive
O=C(O)[C@H](O)[C@@H](O)[C@H](O[C@@H]1O[C@H](CO)[C@H](O)[C@H](O)[C@H]1O)[C@H](O)CO,Potency,[5],inactive
same,outcome,[2],inactive
CCCC(=O)O[C@]1(C(=O)COC(=O)CC)CC[C@H]2[C@@H]3CCC4=CC(=O)CC[C@]4(C)[C@H]3[C@@H](O)C[C@@]21C,Potency,[1],inactive
same,outcome,[2],inactive
CC1CN(c2cc3c(cc2F)c(=O)c(C(=O)O)cn3-c2ccc(F)cc2F)CCN1 (configuration not stated),"activity change, negative = inhibition",[1],-2.72% [at 6.17 µM]
same,"activity change, negative = inhibition",[2],0.0772% [at 4.81 µM]
Oc1ccccc1-c1nnco1,Potency,[1],inactive
same,outcome,[2],inactive
Cc1cccc(C)c1NC(=O)c1ccc(N)cc1,Potency,[1],inactive
same,outcome,[2],inactive
C=CCOc1cc(Cl)ccc1C(=O)NCCN(CC)CC,Potency,[1],inactive
same,outcome,[2],inactive
O=C1NC2CCCCN2C12CCN(CCCN1c3ccccc3CCc3ccc(Cl)cc31)CC2 (configuration not stated),Potency,[1],inactive
same,outcome,[2],inactive
O=C(NO)c1ccccc1,Potency,[1],inactive
same,outcome,[2],inactive
O=C(CCOCCOCCOCCOCCC(=O)Nc1c(I)cc(I)c(C(=O)O)c1I)Nc1c(I)cc(I)c(C(=O)O)c1I,outcome,[2],inactive
O=C1Nc2ccccc2C1(c1ccc(O)cc1)c1ccc(O)cc1,Potency,[1],inactive
same,outcome,[2],inactive
CCCCOCCOC(=O)c1cccnc1,Potency,[1],inactive
same,outcome,[2],inactive
OCCCc1ccccc1,Potency,[1],inactive
same,outcome,[2],inactive
OC1(c2ccc(Cl)c(C(F)(F)F)c2)CCN(CCCC(c2ccc(F)cc2)c2ccc(F)cc2)CC1,Potency,[1],inactive
same,outcome,[2],inactive
NCCCC(N)CC(=O)NCC1NC(=O)C(CO)NC(=O)C(N)CNC(=O)C(C2CCN=C(N)N2)NC(=O)C(=CNC(N)=O)NC1=O (stereo not drawn) (H-[Dap]S[Dap](ξβ3hOrn)[ΔAla(3-NHCONH2)][X10]; lactam 1-C; configuration not given here),"activity change, negative = inhibition",[1],2.35% [at 0.505 µM]
same,"activity change, negative = inhibition",[2],11.7% [at 0.575 µM]
CN1C(CSCC(F)(F)F)Nc2cc(Cl)c(S(N)(=O)=O)cc2S1(=O)=O (configuration not stated),Potency,[1],inactive
same,outcome,[2],inactive
CC(=O)[C@@]1(O)CC[C@H]2[C@@H]3C[C@H](C)C4=CC(=O)CC[C@]4(C)[C@H]3CC[C@@]21C,Potency,[1],inactive
same,outcome,[2],inactive
CCCCCCCCCCCCCCCCCCNC(=O)OC1CCN(C(=O)OC[C@H](COC(=O)N(Cc2cccc[n+]2CC)C(=O)c2ccccc2OC)OC)CC1,Potency,[1],inactive
same,outcome,[2],inactive
O=c1[nH]sc2cc(Cl)ccc12,Potency,[1],inactive
same,outcome,[2],inactive
Clc1ccc2c(c1)Nc1ccccc1S2,Potency,[1],inactive
same,outcome,[2],inactive
CCOC(=O)C1=C(C)NC(C)=C(C(=O)OCC)C1c1ccccc1/C=C/C(=O)OC(C)(C)C,outcome,[2],inactive
CCc1cccc2c(CCO)c[nH]c12,outcome,[2],inactive
CCCCCCCCCCCCCC[N+](C)(C)C,Potency,[1],inactive
same,outcome,[2],inactive
CN(C)CCCOC1(Cc2ccccc2)CCCCCC1,Potency,[1],inactive
same,outcome,[2],inactive
CC(C)CCCC(C)NCCC(C)C (configuration not stated),Potency,[1],inactive
same,outcome,[2],inactive
CC(NCCC(c1ccccc1)c1ccccc1)c1ccccc1 (configuration not stated),Potency,[1],inactive
same,outcome,[2],inactive
CCCCCCCCCCCC[N+](C)(C)Cc1ccccc1,Potency,[1],inactive
same,outcome,[2],inactive
CCCN(CCC)C(=O)C(CCC(=O)OCCCN1CCN(CCOC(=O)Cc2c(C)n(C(=O)c3ccc(Cl)cc3)c3ccc(OC)cc23)CC1)NC(=O)c1ccccc1 (configuration not stated),outcome,[2],inactive
CCN(CC)CCOc1ccc(/C(=C(\Cl)c2ccccc2)c2ccccc2)cc1,Potency,[1],inactive
same,outcome,[2],inactive
NS(=O)(=O)c1cc(C(=O)NN2C[C@H]3[C@H]4CCC(C4)[C@H]3C2)ccc1Cl,outcome,[2],inactive
C[C@]12CCC(=O)C=C1CC[C@@H]1[C@@H]2[C@@H](O)C[C@@]2(C)[C@H]1CC[C@]2(O)C(=O)COC(=O)CCC(=O)O,Potency,[1],inactive
same,outcome,[2],inactive
O=C(OCC(O)CO)c1ccccc1Nc1ccnc2c(C(F)(F)F)cccc12 (configuration not stated),Potency,[1],inactive
same,outcome,[2],inactive
CC(C)(C)c1ccc(O)c(O)c1,outcome,[2],inactive
Cc1nc(N)nc(N)c1-c1ccc(Cl)c(Cl)c1,Potency,[1],inactive
same,outcome,[2],inactive
Nc1ccc2cc3ccc(N)cc3nc2c1,Potency,[1],inactive
same,outcome,[2],inactive
CCN1CCN(c2cc(-c3ccc(F)cc3)c3c(n2)CCCCCC3)CC1,Potency,[1],inactive
same,outcome,[2],inactive
O=C(Nc1ccc(Cl)cc1)Nc1ccc(Cl)c(Cl)c1,Potency,[1],inactive
same,outcome,[2],inactive
O=C(O)CCCC[P+](c1ccccc1)(c1ccccc1)c1ccccc1,Potency,[1],inactive
same,outcome,[2],inactive
C#CC(C)(CC)OC(=O)c1ccccc1C(=O)O (configuration not stated),Potency,[1],inactive
same,outcome,[2],inactive
O=C(O)c1ccccc1S,Potency,[1],inactive
same,outcome,[2],inactive
CN1CCN(N)CC1,Potency,[1],inactive
same,outcome,[2],inactive
Cc1cc(OCCOCC[N+](C)(C)Cc2ccccc2)ccc1C(C)(C)CC(C)(C)C,outcome,[2],inactive

# From PubChem BioAssay (NCATS)
